The entries come from a sample that favours hits as a whole.
CHX counter: Cycloheximide Counterscreen for Small Molecule Inhibitors of Shiga Toxin | cell reporter, cycloheximide protein synthesis inhibition counterscreen | max response, % | 12% of 300,000 active | AID 2314, 2010; in the data active = max response mostly above about 13%, no sharp cut-off; inactive = mostly below about 14%; also: read at 38.3 µM for the half of the compounds with a filed dose
LASV entry inh: qHTS for Inhibitors of binding or entry into cells for Lassa Virus | 1.2% of 300,000 active | Lassa virus pseudotype entry inhibition, cell reporter | Potency, µM (titrated, usually from 37.9 µM), most hits filed as inhibitors | AID 540256, 2011; calls by dose curve; tested in HEK293 cells; also: nearly all actives have a fitted effect of over 50% in size
Shiga inhibitor: A qHTS for Small Molecule Inhibitors of Shiga Toxin. Vero cells, Shiga toxin protein synthesis inhibition reporter. inhibition, % at 38.7 µM. 9.2% of 290,000 active. AID 2315, 2010; in the data active = inhibition mostly above about 28%, no sharp cut-off; inactive = mostly below about 43%
Marburg entry inh: qHTS for inhibitors of binding or entry into cells for Marburg Virus | Marburg virus pseudotyped entry inhibition, cell reporter | Potency, µM (doses to about 37.8 µM), usual class: inhibitors | 1.8% of 300,000 active | AID 540276, 2011; calls by dose curve; tested in HEK293 cells
AMA1 RON2 block: qHTS for Inhibitors of AMA1-RON; Towards Development of Antimalarial Drug Lead: Primary Screen; Plasmodium falciparum AMA1 (3D7) - RON2 peptide interaction; AlphaScreen AMA1-biotinylated RON2 peptide binding; Potency, µM (titrated, usually from 58.2 µM), hits mostly inhibitors; 0.2% of 360,000 active; AID 720542, 2013; active = well fitted inhibition curve with a large enough effect; inconclusive = small, poorly fitted or top-dose-only effect; inactive = no such curve, though single readings can be large or run the other way; also: nearly all actives have a fitted effect of over 45% in size
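AMA1 (3D7) with his tag at 25 nM final met compounds first, then biotinylated RON2 peptide at 25 nM; detection used donor plus acceptor beads, 10 µg/mL apiece, read by AlphaScreen after 30 min at room temperature.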
Each line names hits and unclear results; the compound was inactive in the other large screens.

Cc1nn(C)c(C)c1S(=O)(=O)N(CC(=O)NCCc1ccccc1)c1ccc(C(C)C)cc1	none (no result: CHX counter, Shiga inhibitor, AMA1 RON2 block)
Cc1nn(-c2ccc(N3CCCCC3)nn2)c(C)c1CCC(=O)Nc1cc(F)ccc1F	CHX counter 48, LASV entry inh inconclusive, Shiga inhibitor 45, Marburg entry inh inconclusive
CC(C)(C)OC(=O)N1CCC(c2c(C(=O)NCCN3CCc4ccccc4C3)cnn2-c2ccc(F)cc2)CC1	none (no result: CHX counter, Shiga inhibitor, Marburg entry inh, AMA1 RON2 block)
O=[N+]([O-])c1ccc(O)c(/C=N/n2cnc3ccccc32)c1	Marburg entry inh inconclusive
CC1CCCCC1NC(=O)/C(C#N)=C/c1ccc2c(c1)OCCO2 (stereo not given)	Shiga inhibitor 39
COC(=O)C1C(=O)c2c([nH]c(C(=O)OC3CCCCCC3)c2C)CC1C (stereo not given)	CHX counter 25, Shiga inhibitor 57 (no result: LASV entry inh)
O=C(NC(=S)Nc1cccc(CO)c1)c1ccc(-c2ccccc2)cc1	CHX counter 25, LASV entry inh inconclusive, Shiga inhibitor 64
CC(C)NC(=O)CSc1ccccc1C(=O)NNC(=O)Cn1ccc(C(F)(F)F)n1	none (no result: CHX counter, Shiga inhibitor)
COc1ccc(-c2ccc([C@H]3[C@@H]4C=CCC[C@@]4(C)C(=O)N3Cc3ccccc3)c(F)c2)cc1OC	CHX counter 37 (no result: LASV entry inh, Marburg entry inh)
Cc1ccc(-n2c(SCC(=O)NNC(=S)Nc3ccccc3)nc3ccccc3c2=O)cc1	Marburg entry inh 8.9µM
Cc1ccc(N/N=C/c2c(O)n(-c3ccccc3)c(=O)[nH]c2=O)cc1	CHX counter 22, LASV entry inh inconclusive, Marburg entry inh inconclusive
Cc1ccc(S(=O)(=O)NC(=O)NCCc2ccccc2)cc1	CHX counter 15
O=C(COC(=O)c1ccc2[nH]c3c(c2c1)CCCC3)Nc1ccc(Cl)cc1Cl	Marburg entry inh 8.9µM
CC(=O)NC(CC(=O)OC(C)C(=O)Nc1ccc(Cl)cn1)c1ccccc1 (stereo not given)	none (no result: CHX counter, Shiga inhibitor)
C/C(=N\NC(=S)NCCc1ccccc1)c1cccc(Br)c1	Marburg entry inh inconclusive
COc1cc(/C=N/NC(=O)CN2CCCCC2)ccc1OCc1ccc(Br)cc1	CHX counter 12, LASV entry inh inconclusive, Marburg entry inh inconclusive
CC1CC(C)(C)CC2(C1)NC(=O)N(CC(=O)Nc1ccc(N3CCCCC3)cc1)C2=O (stereo not given)	none
O=c1c(O[C@@H]2O[C@H](CO)C(O)C2O)c(-c2ccc(O)c(O)c2)oc2cc(O)cc(O)c12 (stereo not given in full)	none (no result: CHX counter, LASV entry inh, Shiga inhibitor, Marburg entry inh)
COc1ccc(/C=C/C(=O)c2ccc(OC)cc2OC)c(OC)c1	none (no result: LASV entry inh, Marburg entry inh)
CCOC(=O)CCN(SN(C)C(=O)Oc1cccc2c1OC(C)(C)C2)C(C)C	none (no result: LASV entry inh, Marburg entry inh, AMA1 RON2 block)
CCOC(=O)N/N=C1\C[C@@H](O)[C@@H](O)[C@@H]2[C@@H]3C(=O)N(CC)C(=O)[C@@H]3CC[C@H]12	none (no result: CHX counter, LASV entry inh, Shiga inhibitor, AMA1 RON2 block)
COc1ccc(CN2C[C@@H](CO)O[C@@H](n3cnc4c(NCc5ccco5)ncnc43)C2)cc1	none (no result: CHX counter, LASV entry inh, Shiga inhibitor, Marburg entry inh)
CC(C)(C)NC(=S)NNC(=O)[C@H]1C[C@@H]1c1ccccc1	LASV entry inh 0.891µM
CC(=O)c1c(C)[nH]c(C(=O)NCCc2ccc(Cl)cc2)c1C	CHX counter 16 (no result: LASV entry inh, Marburg entry inh)
CCN(CC)C(=O)CSc1nc2c(sc(=S)n2CC)c(=O)n1-c1ccccc1	none
Cc1cc(OCC(=O)N2CCCC2)cc(C)c1Cl	CHX counter 9.4
CC(C)(C)C(=O)NC(=S)Nc1ccc(C(F)(F)F)cc1	CHX counter 43.2, Shiga inhibitor 61.4 (no result: LASV entry inh, Marburg entry inh)
O=C(C1CCN(C2CCN(Cc3ccc4c(c3)CCO4)CC2)CC1)N1CCCC1	Marburg entry inh 4.5µM
CC(C)CCn1cnc2c(sc3nc4c(cc32)CSC(C)(C)C4)c1=O	CHX counter 38, Shiga inhibitor 43
CC(NC(=S)NC(=O)c1ccccc1)c1ccccc1 (stereo not given)	none (no result: CHX counter, LASV entry inh, Shiga inhibitor, Marburg entry inh)
O=C(CSc1nnc2ccc(-c3ccc(F)cc3)nn12)N1CCOCC1	none (no result: CHX counter, Shiga inhibitor)
Cc1ccc(-c2nc3cc(Cl)ccc3o2)cc1	CHX counter 45.9, LASV entry inh inconclusive, Shiga inhibitor 122.6, Marburg entry inh inconclusive
COc1ccc(-c2csc(N3C(=N)SCC3=O)n2)cc1	CHX counter 49, Shiga inhibitor 163
O=C(NCc1ccco1)c1nc2ccccc2s1	CHX counter 23, Shiga inhibitor 77, Marburg entry inh inconclusive
CC1=C(C(=O)N2CCCCCC2)CC(CC(=O)NC(c2ccccc2)c2ccccc2)C(=O)N1Cc1ccccc1 (stereo not given)	none (no result: CHX counter, LASV entry inh, Shiga inhibitor, Marburg entry inh)
CCOC(=O)C1=C(C)N(c2ccccc2)C(=O)/C1=C\c1ccc(O)c(OC)c1	AMA1 RON2 block inconclusive (no result: LASV entry inh, Marburg entry inh)
CCCc1ccc2oc(C(=O)N3CCN(c4cnccn4)CC3)c(C)c2c1	CHX counter 12, Marburg entry inh inconclusive
O=C(CSc1nc(-c2ccccc2)no1)N1CCCCC1	Marburg entry inh inconclusive (no result: CHX counter, Shiga inhibitor, AMA1 RON2 block)
N/C(=N\OC(=O)c1cc([N+](=O)[O-])ccc1Cl)c1cccnc1	LASV entry inh inconclusive, Marburg entry inh inconclusive

Bioassay records as filed in PubChem.
